# CBFb-RUNX1 inh: qHTS Assay for Compounds Blocking the Interaction Between CBF-beta and RUNX1 for the Treatment of Acute Myeloid Leukemia. 230,000 tested, under 10 active. AlphaScreen CBFb-His/RUNX1-biotin binding, biochemical. Runt-related transcription factor 1 (Homo sapiens) + Core-binding factor subunit beta …. AID 1477, 2009. Potency, µM (titrated, usually from 59.8 µM), for the others: at the highest dose activity, negative = inhibition, hits mostly inhibitors; also: % of control where 0% means no effect
#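 CBF-beta (His) and RUNX1 (biotin), 30 nM each; 20 min preassociation; + compound, 15 min; + beads 50 ng each (Ni, streptavidin), 90 min; RT; AlphaScreen read.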
# PNC inhibitor: High Content Assay for Compounds that inhibit the Assembly of the Perinucleolar Compartment; PC3M PTB-GFP, PNC prevalence imaging, 16 h; active compounds read low; activity change (PNC), negative = inhibition, % at 10 µM; 140,000 compounds, 3.1% hits;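 active = readout at or below -70, meaning at least 70% loss of cells showing the perinucleolar compartment, a nuclear body marking cancer cells; inconclusive = readout between -30 and a set limit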;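 also: plate controls were DMSO wells for no effect and camptothecin positive control wells for full effect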
#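 Compounds are pinned in duplicate onto adhered PC3M cells stably expressing GFP-tagged PTB and incubated 16 h at 37 C. Cells are then fixed, nuclei stained with Hoechst, and PNC-positive cells counted.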
# ALDH1A1 block: qHTS Assay for Inhibitors of Aldehyde Dehydrogenase 1 (ALDH1A1) | Aldehyde dehydrogenase 1A1 (Homo sapiens), P00352 | Purified ALDH1A1, NADH fluorescence, propionaldehyde substrate | Potency, µM (titrated, usually from 75.3 µM), for inactives: at the top dose activity, negative = inhibition, hits mostly inhibitors | 220,000 compounds, 7.3% hits; active = well fitted inhibition curve with a large enough effect, not every such curve was filed as active; inconclusive = small, poorly fitted or top-dose-only effect, or another doubt; inactive = no such curve, though single readings can be large or run the other way;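 also: potency is read from the fitted curve at half-maximal effect; plate controls were no enzyme wells and a reference inhibitor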
# Target sequence (P00352 whole entry, looked up): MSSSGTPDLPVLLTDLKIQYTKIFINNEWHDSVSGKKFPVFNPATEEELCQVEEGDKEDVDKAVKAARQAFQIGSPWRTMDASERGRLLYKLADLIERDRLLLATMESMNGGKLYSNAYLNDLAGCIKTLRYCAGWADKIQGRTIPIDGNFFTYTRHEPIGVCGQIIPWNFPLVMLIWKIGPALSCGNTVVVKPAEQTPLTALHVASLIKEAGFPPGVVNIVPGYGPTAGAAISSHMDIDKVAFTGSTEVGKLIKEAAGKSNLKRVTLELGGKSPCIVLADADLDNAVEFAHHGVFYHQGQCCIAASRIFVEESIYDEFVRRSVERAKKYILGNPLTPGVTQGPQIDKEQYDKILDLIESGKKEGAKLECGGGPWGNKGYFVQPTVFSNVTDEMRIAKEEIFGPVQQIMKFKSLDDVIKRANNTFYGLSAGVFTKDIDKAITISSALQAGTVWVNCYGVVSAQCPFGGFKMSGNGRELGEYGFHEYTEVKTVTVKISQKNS
# HTT cytoprotect: qHTS Multiplex Assay to Identify Dual Action Probes in a Cell Model of Huntington: Cytoprotection (ATP); Potency, µM (top dose mostly 56.4 µM), inactives show cytoprotection (ATP increase), most hits filed as activators; 230,000 compounds, 0.14% hits; PC12 HTT-Q103 induced, cytoprotection, ATP luminescence, 40 h; AID 1471, 2008; also: potency is read from the fitted curve at half-maximal effect; % of control where 0% means no effect; nearly all actives have a fitted effect of over 45% in size
#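 Cells were plated at 1500 per well in phenol red-free DMEM with 5% equine and 5% calf serum. Tebufenozide (100 nM final) and compounds were added, then ATPlite reagent, and luminescence was read.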
# HttQ103 aggreg: qHTS Multiplex Assay to Identify Dual Action Probes in a Cell Model of Huntington: Aggregate Formation (GFP) | PC12 HttQ103-GFP aggregates, Acumen cytometry, 40 h | Potency, µM (series often up to 46.1 µM), for inactives: at the top dose activity change, negative = inhibition, usual class: inhibitors | 220,000 compounds, 1.1% hits | AID 1688, 2009; also: potency is read from the fitted curve at half-maximal effect; % is scaled to controls: 0 for no effect and ±100 for the full control effect; nearly all actives have a fitted effect of over 60% in size
#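 Huntingtin Q103 exon 1–GFP aggregates in induced PC12 cells (100 nM tebufenozide) were quantified by cytometry from lysates, with compounds dosed in titration.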
# HPGD inh: qHTS Assay for Inhibitors of HPGD (15-Hydroxyprostaglandin Dehydrogenase); 15-hydroxyprostaglandin dehydrogenase [NAD(+)] (Homo sapiens), P15428; Potency, µM, inactives show at the highest dose activity change, negative = inhibition, usual class: inhibitors; 150,000 compounds, 4.3% hits; AID 894, 2007; purified HPGD, NADH fluorescence kinetic, PGE2 substrate; active = well fitted inhibition curve with a large enough effect, not every such curve was filed as active; inconclusive = small, poorly fitted or top-dose-only effect, or another doubt; inactive = no such curve, though single readings can be large or run the other way; also: potency is read from the fitted curve at half-maximal effect; % is scaled to controls: 0 for no effect and ±100 for the full control effect
#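 NADH formation kinetics: reaction with 30 uM PGE2 and 1 mM NAD+ (final), 20 nM enzyme, Tris-HCl pH 8 with Tween 20, after 15 min compound preincubation at room temperature. Fluorescence change, last versus first of five reads.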
# * marks the source's active call; other numbers are inactive results; ? = inconclusive; . = no result given; [ ] = another dose, or the depositor's remark. Most compounds without a hit are left out; they make up all but 11% or so of the library. Unless noted, calls follow the shape of the dose curve; as a rule, active = well fitted curve in the direction sought with a large enough effect; inconclusive = small, poorly fitted or top-dose-only effect, or another doubt; inactive = no such curve, though single readings can be large; an effect the other way counts as inactive or inconclusive.
SMILES,CBFb-RUNX1 inh,PNC inhibitor,ALDH1A1 block,HTT cytoprotect,HttQ103 aggreg,HPGD inh
Cn1c(=O)c2[nH]c(CCC(=O)O)nc2n(C)c1=O,.,.,9%[13.5 µM],-14%[10 µM],.,-5%
Cc1cc(C(=O)CSc2ncccn2)c(C)n1Cc1ccco1,-2%,.,?,.,4%,.
CCN(CC)CCNc1nc2c(c(=O)[nH]c(=O)n2C)n1CC(O)COc1ccc(Cl)cc1Cl (centres undefined),-26%,-84*,-1%,-4%,-5%,-20%
COc1ccc(CNc2nc(-c3ccc4c(c3)OCO4)nc3ccccc23)c(OC)c1,.,.,3%,-1%,.,.
C=CCn1c(=O)c2c(nc(-c3ccccc3)n2C)n(C)c1=O,?,.,?,-6%,.,.
Cc1ccc(/C=C/C(=O)NCc2ccc3c(c2)OCO3)o1,-8%,-19,?,24%[0.074 µM],3%,?
Cc1nc(NC(=O)/C=C/c2ccccc2)sc1C(=O)N1CCCCC1,3%,.,-4%,7%[10 µM],-1%[9.22 µM],.
O=C1CCC(=O)N1CCC(c1ccc(F)cc1)c1ccco1 (centres undefined),3%,27,-6%,-13%,-11%,-9%
c1ccc(CN2CCN(c3nc4ccccc4n4cnnc34)CC2)cc1,-5%,18,-14%,-10%,1%,14µM*
O=C(O)[C@H](Cc1ccccc1)N1C(=O)c2ccccc2C1=O,.,.,?,10%[10 µM],.,-8%
CN(c1cccc(NC(=O)c2ccc(C(C)(C)C)cc2)c1)S(C)(=O)=O,24%,.,?,-164%,11µM*,.
Cc1ccc(NC(=O)/C=C/c2ccco2)nc1,-8%,-100*,6%,-70%[10 µM],-22%,-3%
CSc1nsc(/C=C/Nc2ccc(C)c(C)c2)c1C#N,?,.,14µM*,-30%,?,.
CCCC[C@@H]1C[C@H]1C(NC(=O)c1ccco1)c1ccccc1C(F)(F)F (some centres undefined),27%,.,-22%,-53%,.,-8%
COc1cc2c(cc1NC(=O)C(C)OC(=O)C1CC(=O)N(Cc3ccco3)C1)oc1ccccc12 (centres undefined),-6%,38,-10%,-11%,5%[9.22 µM],28µM*
COCc1nc2ccccc2n1CCCOc1ccccc1,5%,-106*,-5%,-8%,-14%,-11%
Cn1c(CN2CCCCC2)nc2cc([N+](=O)[O-])ccc21,4%,.,11µM*,.,1%,.
Cc1cccc(N2C(=O)/C(=C/c3cccnc3)SC2=S)c1,-3%,.,.,4%[10 µM],1%[9.22 µM],.
O=C(ON=C1CCN(S(=O)(=O)c2ccccc2)CC1)c1ccccc1,1%,?,1%,-2%,-8%,5%
CCCCCC(=O)NNC(=S)NC(=O)c1cccc([N+](=O)[O-])c1,-1%,14,1.3µM*,.,1%,10µM*
Cc1cccnc1N(C(=O)Nc1ccccc1)C1=NCC(C)(C)S1,6%,-89*,3%,-3%,4%,-5%
O=C1OCCN1C(=O)[C@H]1[C@H](c2ccc([N+](=O)[O-])cc2)C(c2ccc(F)cc2)=NN1c1ccc(Br)cc1,?,.,7%[50.4 µM],-109%[40.3 µM],.,-14%
O=C(O)Cc1coc2ccc3ccccc3c12,3%,.,-6%,.,23%,.
CC(C)c1nc(SCC(=O)N2CCc3ccccc32)n[nH]1,0%,.,0%,-15%,-15%,.
CCOC(=O)CSC(=S)NC(=O)c1ccc(OC)cc1,17%,5,?,27%[10 µM],6%,10µM*

# High-throughput results: PubChem BioAssay, National Center for Advancing Translational Sciences (NCATS)
